# PfM18AAP inh = blocks P. falciparum M18 aspartyl aminopeptidase. recombinant PfM18AAP, H-Glu-NHMec fluorogenic cleavage. inhibition, % at 7.35 µM. hit rate 1.2% among 290,000;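 active = inhibition above the campaign mean inhibition over all tested compounds plus 3 SD, cut at about 28% in these data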;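 also: 0% = plate median of test compound wells and 100% = 2 mM ZnCl2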
# ALR inh = inhibitors of human sulfhydryl oxidase ALR; inhibition, % (no concentration beside the values); AID 485317; purified ALR, DTT oxidation, H2O2 HRP-luminol luminescence; hit rate 3.8% among 290,000; P55789;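 active = mean replicate inhibition above about 79%, with every replicate also reaching it, limit read from the data; inconclusive = only one of the two criteria met; inactive = mean below limit and not every replicate reaching it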
# Target sequence (P55789 whole entry, looked up): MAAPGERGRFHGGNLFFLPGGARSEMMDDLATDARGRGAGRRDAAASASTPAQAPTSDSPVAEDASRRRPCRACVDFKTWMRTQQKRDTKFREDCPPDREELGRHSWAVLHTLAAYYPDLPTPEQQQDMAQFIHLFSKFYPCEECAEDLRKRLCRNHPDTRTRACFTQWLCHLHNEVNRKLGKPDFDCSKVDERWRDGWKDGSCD
# JMJD2C inh = human JMJD2C demethylase inhibition. GST-JMJD2C(1-420) H3K9me3 demethylation, DELFIA europium. inhibition, % at 2.35 µM. hit rate 0.069% among 330,000;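 active = more than half of a compound's replicate wells show inhibition beyond 50%, single wells judged on their own value; inconclusive = some, but no more than half, of replicates pass 50% inhibition; inactive = no replicate passes 50% inhibition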;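 also: signal counts dimethyl H3K9 product captured on neutravidin plate; 0% = median of DMSO wells and 100% = 0.3 times that DMSO median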
# Target sequence (Q9H3R0 1-420 limits assumed): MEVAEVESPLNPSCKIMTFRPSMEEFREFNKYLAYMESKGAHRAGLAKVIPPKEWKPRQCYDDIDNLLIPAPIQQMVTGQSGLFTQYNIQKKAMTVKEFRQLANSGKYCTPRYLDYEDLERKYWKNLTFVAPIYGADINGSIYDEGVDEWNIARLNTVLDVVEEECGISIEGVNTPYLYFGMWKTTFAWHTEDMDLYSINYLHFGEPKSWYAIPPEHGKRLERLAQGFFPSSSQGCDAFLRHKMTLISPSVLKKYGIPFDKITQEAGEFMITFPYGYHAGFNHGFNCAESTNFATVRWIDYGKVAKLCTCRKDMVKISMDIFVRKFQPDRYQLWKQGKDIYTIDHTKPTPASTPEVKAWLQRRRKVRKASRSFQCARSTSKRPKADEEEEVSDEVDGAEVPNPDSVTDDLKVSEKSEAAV
# beta cell repl = MIN6 beta-cell proliferation induction; MIN6 cells proliferation, ATPlite luminescence, 48 h; cells starved in 0.2% serum; 100% = growth in 10% serum; proliferation, % at 10 µM; hit rate 0.29% among 330,000;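 active = compounds whose signal lies at least 3.5 SD above the mean of all wells on their plate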;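 also: 0% = DMSO-treated cells in low-serum medium and 100% = 10% serum control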
# SMARCA2 activ = activators of SMARCA2 function; MG213 cells, MMTV-luciferase reporter, dexamethasone, overnight; activation, % at 9.1 µM; hit rate 1% among 370,000; AID 652017; in the data active = activation above about 7.8%;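 also: 0% = vehicle wells and 100% = reference activator wells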
# Granule exo inh = blocks lytic granule exocytosis | TALL-104 LAMP-1 surface exposure, flow cytometry; cells stimulated with thapsigargin and PMA | inhibition, % at 10 µM | hit rate 0.66% among 360,000;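 active = inhibition above about 55%, limit read from the data; inconclusive = no clear call, values can overlap the other calls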
# * hit, by the source's call; ? = inconclusive; · = no result given. An excerpt weighted towards active compounds, which were near 5.4% of everything screened.
SMILES,PfM18AAP inh,ALR inh,JMJD2C inh,beta cell repl,SMARCA2 activ,Granule exo inh
CCN1CCN(c2cc(C)c3cc(NC(=O)c4ccc(OC)c(OC)c4)ccc3n2)CC1,4,·,5,-6,-1,9
OCCc1ccc(O)cc1,·,22,·,-2,-3,-4
S=c1[nH]nc(-c2ccccc2)n1/N=C/C=C/c1ccco1,20,97*,-11,0,-1,-1
COc1ccc(N=Cc2cccc(C)c2O)cc1Cl,2,-12,38,0,1,2
CCOC(=O)c1c(-c2ccc(C)cc2)csc1NC(=O)CCN1CC(C)OC(C)C1 (configuration not stated),-9,97*,5,-6,-4,4
CN1CCc2nc(SCC(=O)Nc3ccc(OC(F)(F)F)cc3)c(C#N)c(-c3cccs3)c2C1,3,99*,-5,-5,5,-2
CCc1oc2ccccc2c1C(=O)CCN1CCCCC1,6,97*,6,-6,-2,-2
COc1ccc(C(=O)NNC(=S)NC(=O)c2ccco2)cc1,10,31,15,-1,-4,0
O=[N+]([O-])/C(C(Cl)=C(Cl)Cl)=C(/Sc1ccccc1)N1CCCCC1,5,92*,-10,-4,-3,-4
CN(C)c1ccc(-n2cc3c(=O)n(C)c(=O)n(C)c3c2)cc1,-2,99*,-2,-3,6,3
CCOC(=O)NC(=O)COC(=O)CCCSc1nc2ccccc2s1,-1,93*,2,-3,-5,1
CC(C(=O)N1CCc2ccccc21)N1CCN(S(=O)(=O)c2ccc(C(F)(F)F)cc2)CC1 (configuration not stated),·,-2,-2,-4,-5,-2
COC(=O)c1ccccc1OCC(=O)N1CCN(c2ccc(OC)cc2)CC1,-1,88*,-14,-1,6,2
CCc1ccccc1NC(=O)CSc1nc(C)c(C)o1,-9,99*,13,2,-3,5
Cc1cc(C)cc(NC(=O)CSc2nc3c(c(=O)n2C)SC(C)C3)c1 (configuration not stated),-1,97*,-15,2,-1,0
CN(C)c1ccc(NC(=O)CSc2nnc(C3CCCCC3)n2N)cc1,16,99*,5,2,0,13
C/C(=N\Nc1cc(N2CCOCC2)ncn1)c1ccc(O)cc1,3,97*,2,-2,2,2
N=c1c2c(-c3ccccc3)c(-c3ccccc3)n(CCc3ccccc3)c2ncn1CCO,·,·,·,·,3,·
O=C(O)c1ccc(NC(=S)NC(=O)c2cccc(COc3ccccc3)c2)cc1,-9,97*,-13,-2,0,19
COc1ccc(NC2CCCN(C(=O)c3ccc(C(C)=O)cc3)C2)cc1 (configuration not stated),-1,98*,16,-2,-1,9
Cc1c(C)c2cc(Cl)c(O)c(CN(C)C)c2oc1=O,-10,26,2,-1,-2,-2
CC(C)c1ccc(CNc2ccc3c(c2)ncn3C)cc1,16,78*,5,-6,3,-9
O=S(=O)(Cc1ccccc1)N(O)c1ccccc1,13,99*,12,1,-2,-12
Cc1onc(-c2ccccc2Cl)c1C(=O)N1CCN=C1SCc1cccnc1,2,99*,3,2,-6,3
O=C(Nc1cccc(Br)c1)OC1CC2CC1[C@H]1CCCCN1[C@H]2Cc1ccccc1 (some centres not stated),·,·,·,·,-2,·
SMILES,PfM18AAP inh,ALR inh,JMJD2C inh,beta cell repl,SMARCA2 activ,Granule exo inh
CC1CCCN(S(=O)(=O)c2cccc(-c3cn4cccnc4n3)c2)C1 (configuration not stated),1,48,-2,-4,1,-2
Cc1cn2nc(N)c3ccccc3c2n1,-12,-4,2,0,-3,0
CC(C)c1ccc(NC2CCCN(C(=O)CCN3CCCO3)C2)cc1 (configuration not stated),-7,67,-5,0,-3,2
O=C(CSc1nc2ccc(Cl)cc2[nH]1)Nc1ccc2[nH]c(=O)[nH]c2c1,·,98*,5,0,-3,-1
O=C(NCc1ccccc1Cl)C1CCCN(S(=O)(=O)c2cnc[nH]2)C1 (configuration not stated),-7,94*,-6,1,0,-3
O=C(C[C@H]1C/C=C\C[C@@H](Cc2ccc(F)cc2)C(=O)O[C@@H](c2ccccc2)CNC1=O)N[C@@H](CO)Cc1ccccc1,·,1,7,5,-1,-5
COC(=O)c1ccc2[nH]c3c(c2c1)CC(C)CC3 (configuration not stated),-17,93*,-4,1,2,29
COc1ccc(C(=O)OC(C)C(=O)NC(C)CCc2ccccc2)cc1[N+](=O)[O-] (configuration not stated),-1,2,-14,0,-3,2
O=C(/C=C/c1ccco1)Nc1cccc(C(=O)Nc2ccccc2C(=O)O)c1,-21,95*,-7,-4,-1,19
CCCN1C(=O)c2ccccc2NC1c1cc(OC)c(OC)c(OC)c1 (configuration not stated),-1,-2,34,-2,-2,2
O=S(=O)(NCC(c1ccco1)N1CCN(c2ccc(F)cc2)CC1)c1ccc(F)cc1 (configuration not stated),-6,33,2,-1,-1,1
CCn1c(CNC(=O)c2cccs2)nnc1SCC(=O)Nc1ccc(Cl)cc1,8,97*,-9,-5,-1,1
COC(=O)C1CCCN(C(=O)C2CCN(S(=O)(=O)c3ccc([N+](=O)[O-])cc3)CC2)C1 (configuration not stated),·,·,·,·,-2,·
COCCN(C(=S)Nc1c(C)cccc1C)C(C)c1cccnc1 (configuration not stated),2,19,-5,2,-2,-2
CC1=C(C(=O)N(C(C)C)C(C)C)CC(CC(=O)NC2CCCCC2)C(=O)N1Cc1ccc(F)cc1 (configuration not stated),·,·,·,·,1,3
Cc1ccc(/C=N\Nc2nc3ccc(Cl)cc3[nH]2)o1,13,95*,0,-3,4,1
Cc1ccccc1NC(=O)c1ccc2c(c1)C(=O)N(CC(C)C)C2=O,-9,-2,9,-1,-2,8
C[C@@H]1COc2cc(Br)ccc2S(=O)(=O)N1Cc1cn(Cc2ccc(F)cc2)nn1,·,·,·,·,-2,·
CCCC(=O)NC(c1ccc(N(C)C)cc1)c1ccc2cccnc2c1O (configuration not stated),10,90*,-17,-4,-3,5
CN(C)CCCn1c(=S)[nH]c2sc3c(c2c1=O)CCCC3,-5,99*,1,-4,1,18
COc1ccc(-n2ccc(-c3nn(-c4cccc(C(F)(F)F)c4)ccc3=O)n2)cc1,-2,-33,-3,-1,-2,31
O=C(C1CCCN1S(=O)(=O)c1ccc([N+](=O)[O-])cc1)N1CCN(c2ccccc2)CC1 (configuration not stated),·,·,·,·,-5,·
O=c1c2oc3ccccc3c2[nH]c(=S)n1-c1ccccc1,-3,92*,-3,-1,-1,-2
CC(C)C[C@@H]1COc2cc(Br)ccc2S(=O)(=O)N1Cc1cn(Cc2ccc(C(F)(F)F)cc2)nn1,·,·,·,·,3,·
COC(C/C=C/C(=O)[C@H](C)OCc1ccccc1)OC,·,87*,3,-2,·,-6
CCc1c(-c2ccc(F)cc2)ncn1CCc1ccccc1OC,·,·,·,·,2,·
CCc1cc(=O)[nH]c(SCc2cccc3ccccc23)n1,1,98*,3,-1,·,2

# Screening results deposited in PubChem BioAssay by several laboratories.
